Only a selection was taken, and hits are over-represented in it overall.
ST2 inh – IL1RL1 inhibition; Q01638; AlphaLISA ST2-Fc/biotin-IL-33 interaction, 1 h; inhibition, % for hits at 17 µM; 78,000 tested, 2.3% active; in the data active means inhibition above about 30%
Target sequence (Q01638 whole entry, looked up): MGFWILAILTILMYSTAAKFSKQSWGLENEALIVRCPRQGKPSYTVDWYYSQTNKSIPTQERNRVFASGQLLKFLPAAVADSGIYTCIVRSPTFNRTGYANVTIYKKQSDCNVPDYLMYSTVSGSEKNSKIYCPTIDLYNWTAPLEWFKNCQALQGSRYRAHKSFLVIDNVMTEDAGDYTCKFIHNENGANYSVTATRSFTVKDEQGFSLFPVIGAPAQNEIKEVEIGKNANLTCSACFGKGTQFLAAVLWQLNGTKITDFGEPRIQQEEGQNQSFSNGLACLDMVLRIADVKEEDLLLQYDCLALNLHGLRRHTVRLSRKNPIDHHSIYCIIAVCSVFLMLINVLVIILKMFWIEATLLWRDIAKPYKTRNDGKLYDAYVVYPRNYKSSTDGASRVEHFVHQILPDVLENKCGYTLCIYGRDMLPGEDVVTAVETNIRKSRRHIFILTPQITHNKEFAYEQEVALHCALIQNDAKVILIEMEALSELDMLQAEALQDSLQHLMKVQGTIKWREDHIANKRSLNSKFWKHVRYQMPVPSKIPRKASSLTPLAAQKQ
Each line names hits and unclear results; the compound was inactive in the other large screens.

Cc1ccc(CNC(=O)NCCc2nc3cccnc3n2Cc2ccc(C)cc2)cc1	none
O=S(=O)(Nc1ccc(I)cc1)c1ccc(Cl)cc1	none
O=C(Nc1cccc(Cl)c1)c1cccc([N+](=O)[O-])c1	ST2 inh 92%
CN1C[C@@H](NC(=O)NCc2ccccc2)C[C@H]1c1nc(-c2ccccc2)no1	none
O=C1C(=O)N(CCN2CCOCC2)C(c2ccc([N+](=O)[O-])cc2)C1=C(O)c1ccccc1 (centres undefined)	none
Cc1cc(NC(=O)c2cc(-c3ccc(Cl)c(Cl)c3)on2)no1	none
O=C(Nc1ccc(Oc2ccccc2)cc1)O[C@@H]1CO[C@H]2[C@@H]1OC[C@@H]2Nc1nccc(-c2cccs2)n1	ST2 inh 34%
COc1ccc(NC(=O)c2ccc(-c3ccccc3)cc2)c([N+](=O)[O-])c1	none
O=[N+]([O-])c1cc2c(cc1CN1CCN(c3ccc(F)cc3)CC1)OCO2	ST2 inh 36.0%
O=C(Nc1cccc(Cl)c1)c1cccs1	none
Cc1nn(Cc2ccc(F)cc2)c(C)c1NC(=O)c1cc(-c2ccc(Cl)cc2)on1	none
COc1cccc(/C=C2\N=C(SC)SC2=O)c1OCc1ccccc1	ST2 inh 40%
COc1ccc(-c2cc(N3CCN(S(=O)(=O)c4cc(Cl)ccc4OC)CC3)ncn2)cc1	none
CCc1ccc(S(=O)(=O)NCc2nc3cccnc3n2Cc2cccc(C)c2)cc1	none
CCC(=O)Nc1cc2nn(-c3ccc(OC)c(Cl)c3)nc2cc1C	none
O=[N+]([O-])c1ccccc1CN1CCN(Cc2ccccn2)CC1	none
CC1CCc2cc(F)ccc2N1S(=O)(=O)c1ccc([N+](=O)[O-])cc1 (centres undefined)	ST2 inh 36%
CC(=O)c1cccc(N2C(=O)C3C4c5ccccc5C(c5ccccc54)C3C2=O)c1 (centres undefined)	none
Cc1ccccc1C1=N/C(=C\c2ccc(N(C)C)cc2)C(=O)O1	ST2 inh 40%
COc1ccccc1/C=C/C1=NC(=C\c2cccc([N+](=O)[O-])c2)/C(=O)O1	none
CC1CCN(c2nc3c(c(=O)n(C)c(=O)n3C)n2Cc2c(F)cccc2Cl)CC1	none
O=C1c2cccc([N+](=O)[O-])c2C(=O)N1C1C(=O)N(c2ccc(Cl)cc2)C1c1ccc(F)cc1 (centres undefined)	ST2 inh 41.0%
Cc1cc(Cl)ccc1C(=O)C1CCCN(Cc2c(C)nn(C(C)C)c2C)C1 (centres undefined)	none
Cc1cc(/C=C2\NC(=O)N(Cc3ccc(Cl)cc3)C2=O)c(C)n1-c1ccc(C#N)cc1	none
c1ccc(C2CN(Cc3ccc(C4CCCO4)s3)C2)nc1 (centres undefined)	none
N#CSC(C#N)Cc1cccc(Cl)c1 (centres undefined)	ST2 inh 34%
Cc1cc(CN2CCC(Cc3nn(C)c(=O)n3-c3ccccc3)CC2)on1	none
O=S(=O)(Cc1noc([C@@H]2C[C@@H](O)CN2Cc2ccc(-c3ccccn3)cc2)n1)c1ccc(F)cc1	none
Cc1ccc2cc(CN(C)Cc3nncn3C(C)C)c(=O)[nH]c2c1	none
Cc1oc(C(C)C)cc1C(=O)N1CCC(Cn2cc(CO)nn2)CC1	none
C=CCn1cc(C(=O)NCCC(C)C)c(=O)c2cc(S(=O)(=O)N3CCCCCC3)ccc21	none
O=C(CN1CCN(Cc2ccc(F)cc2Cl)C1=O)NCc1cccnc1	none
COc1cc([N+](=O)[O-])ccc1-c1ccc(/C=C2\C(=O)N(c3cccc(Cl)c3)N=C2C)o1	none
CCc1ccc(CN(C)C(=O)c2c(O)cccc2O)nc1	none
CCC1(O)CCCN(c2nc(C)nc3c2CCN(C(C)=O)CC3)C1 (centres undefined)	none
CC(C)c1ccc(NC(=O)CN2C(=O)C3CCCCN3c3ccc(C(=O)N4CCOCC4)cc32)cc1 (centres undefined)	none
FC(F)(F)c1cc(-c2ccoc2)c2nc[nH]c2c1	none
O=C(O)c1ccc2c(c1)C(=O)/C(=C\c1ccc([N+](=O)[O-])o1)C2=O	ST2 inh 91.0%
Cc1c(NC(=O)C(c2ccccc2)c2ccccc2)cccc1[N+](=O)[O-]	ST2 inh 44%
Cc1ccccc1N=Cc1cc([N+](=O)[O-])ccc1O	none
COc1cccc(-c2nccn2CC(C)Oc2cccnc2)c1OC (centres undefined)	none
O=C(CCCn1nnnc1CN1CCc2ccccc2C1)N1CC2CCC1C2 (centres undefined)	none
COc1cncc(-c2ccc(F)cc2Cl)c1	none
O=C(O)C[C@@H]1CCN(C(=O)c2ccco2)C[C@@H]1CCN1CCN(c2ccccc2)CC1	none
O=C(O)c1ccccc1SC1CC(=O)N(c2ccccc2C(F)(F)F)C1=O (centres undefined)	none
COc1ccc(CC(=O)N2CC[C@@H](CC(=O)O)[C@@H](CCN3CCN(c4ccccn4)CC3)C2)cc1	none
Cc1ccc(N=Cc2nc(-c3ccccc3F)oc2O)c([N+](=O)[O-])c1	ST2 inh 34.0%
COc1cc(/C=C2/C(=O)N(c3ccc(Br)cc3)N=C2C)cc([N+](=O)[O-])c1O	none
COc1ccc(N2C(=O)C(N3C(=O)c4ccc([N+](=O)[O-])cc4C3=O)C2c2ccc(F)cc2)cc1 (centres undefined)	none
Cc1ccc(N=Cc2nc(-c3ccccc3)oc2O)cc1Cl	none
Cc1ccc(C)c(C2=C/C(=C3/c4ccccc4-c4ncccc43)C(=O)O2)c1	ST2 inh 43%
O=S(=O)(c1ccccc1)N(Cc1ccccc1)Cc1ccccc1	none
O=C(O)c1ccc(CN2C[C@H](O)C[C@H]2c2nc(-c3ccccc3)no2)cc1	none
COc1ccc(C2SCCN2S(=O)(=O)c2cccc(C(F)(F)F)c2)cc1[N+](=O)[O-] (centres undefined)	none
O=C(Nc1ccc(Cl)cc1)c1ccc(Br)o1	none
COCCO[C@H]1[C@H](NC(=O)C(C)C)c2ccccc2C12CCN(C(=O)[C@@H](O)c1ccccc1)CC2	none
COc1ccc(N2C(=O)C3C4CCC(C4)C3C2=O)cc1Cl (centres undefined)	none
NC1=NN(c2ccccc2)CC1	ST2 inh 40%
CC(C)(C)NC(=O)NCCc1nc2cccnc2n1Cc1ccccc1	none
O=C(Nc1ccc(S(=O)(=O)Nc2ncccn2)cc1)c1cc2cc([N+](=O)[O-])ccc2s1	none
COc1ccc2oc(C(=O)c3ccccc3)c(N)c2c1	ST2 inh 35%
CC(c1nccs1)N(C)C(=O)c1cn(Cc2ccccc2Cl)nn1 (centres undefined)	none
CNC(=O)c1ccc(C)c([N+](=O)[O-])c1	none
COc1ccc2c(c1)CN(c1ccc(C(=O)O)cc1)CO2	none
COc1cc(/C=C2/C(=O)NN(c3ccc(Cl)cc3)C2=O)cc(OC)c1O	ST2 inh 30.0%
COc1ccc(NS(=O)(=O)c2ccccc2)cc1	none
O=C(O)Cc1ccc(NCc2ccc(Cl)cc2Cl)cc1	none
CN1C[C@@H](NS(=O)(=O)c2ccccc2)C[C@H]1c1nc(-c2ccc(Cl)cc2)no1	none
O=S(=O)(NCc1nc2cccnc2n1Cc1ccccc1Cl)c1ccccc1	none
O=C(COc1ccc(/C=C2\NC(=O)N(Cc3ccc(Cl)cc3)C2=O)cc1)Nc1ccc(F)cc1	none
Cc1c(N=Cc2cc([N+](=O)[O-])ccc2N(C)C2CCCCC2)c(=O)n(-c2ccccc2)n1C	ST2 inh 47.0%
CNCC(=O)NCCSc1ccc(Cl)cc1	none
CCN1/C(=C/C=c2/sc3nc4ccccc4n3c2=O)C=Cc2ccccc21	ST2 inh 43%
COc1ccc(C=Nc2ccc3oc(-c4ccncc4)nc3c2)cc1Cl	ST2 inh 33.0%
O=C(CCCCCN1C(=O)c2ccccc2C1=O)Nc1cccc(C(F)(F)F)c1	none
Nc1cccc2c1C(=O)N(c1ccc(Cl)cc1)C2=O	none
O=C(/C=C(/c1ccccc1)N1CCOCC1)c1ccc([N+](=O)[O-])cc1	ST2 inh 39%
COc1ccc(NC(=O)N2C[C@@H]3C[C@H](C2)c2ccc(NS(=O)(=O)c4cccc(F)c4)c(=O)n2C3)cc1	none
O=C(COc1ccc2c3c(c(=O)oc2c1)CCC3)c1ccccc1	none
C=C(C)CN(C)C(=O)C12CC3C[C@@](C)(C1)C[C@](C)(C3)C2	none
Cc1cccc(NC(=O)CNC(=O)Cn2c(C)cc3ccccc3c2=O)n1	none
CSc1oc(-c2cccs2)nc1S(=O)(=O)c1ccc(F)cc1	none
CC(C(=O)O)n1c(Cc2ccccc2)n[nH]c1=O (centres undefined)	none
O=C(CN1C(=O)CNC1=O)NC1CC(=O)N(Cc2cccc(F)c2)C1 (centres undefined)	none

Screening results from PubChem.
